Measurements as given in PubChem BioAssay (NCATS).
Several values for one entry are separate records, joined by “and”; a condition that tells them apart may be missing. Equal values may be shown once. Inconclusive results are not listed. Where a call stands in place of a potency, no number is given. Activity calls are given as the source filed them. Calls follow the shape of the dose curve; as a rule, active = well fitted curve in the direction sought with a large enough effect; inconclusive = small, poorly fitted or top-dose-only effect, or another doubt; inactive = no such curve, though single readings can be large; an effect the other way counts as inactive or inconclusive.

Experiments:
[1] = qHTS of pediatric cancer cell lines to identify multiple opportunities for drug repurposing: Primary screen for MG 63 (6-TG R) cells (AID 1347105); also: nearly all actives have a fitted effect of over 50% in size
How it was run: (§1)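 CRCs from 8- or 11-point titrations (lowest final 0.59 nM NPC, 0.78 nM MIPE). Cell viability: CellTiter-Glo after 48 h incubation, 15 min room-temperature development, luminescence imaging.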

[2] = qHTS of pediatric cancer cell lines to identify multiple opportunities for drug repurposing: Primary screen for control Hh wild type fibroblast cells (AID 1347106); also: nearly all actives have a fitted effect of over 55% in size
How it was run: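 Viability after 48 h compound treatment at 37C, 500-1,000 cells/well, read as ATP luminescence with CellTiter-Glo. Primary screens used 11-point (MIPE, 0.78 nM-46 µM) or 8-point (NPC, 0.59 nM-46 µM) final concentrations; follow-up screens used 11-point dilutions.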

[3] = qHTS of pediatric cancer cell lines to identify multiple opportunities for drug repurposing: Primary screen for Rh30 cells (AID 1347107); also: nearly all actives have a fitted effect of over 75% in size
How it was run: (§2)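 Cells (500-1,000/well) in growth media were settled 5 h at 37 degrees C, then given compounds for 48 h. Viability was read as CellTiter-Glo luminescence. Primary runs used MIPE at 11 points (0.78 nM-46 µM) and NPC at 8 points (0.59 nM-46 µM); follow-ups used 11 points.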

[4] = qHTS of pediatric cancer cell lines to identify multiple opportunities for drug repurposing: Confirmatory screen for NB1643 cells (AID 1347109); also: nearly all actives have a fitted effect of over 45% in size
How it was run: as §2

[5] = qHTS of pediatric cancer cell lines to identify multiple opportunities for drug repurposing: Confirmatory screen for A673 cells (AID 1347110);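 also: cells exposed to compound for 48 h before the viability read; nearly all actives have a fitted effect of over 65% in size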
How it was run: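 A673 cells seeded at 500-1,000 cells/well, rested 5 h, then dosed; primary MIPE 11-point (0.78 nM to 46 µM), NPC (0.59 nM to 46 µM); confirmatory 11-point. CellTiter-Glo luminescence after 48 h.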

[6] = qHTS of pediatric cancer cell lines to identify multiple opportunities for drug repurposing: Confirmatory screen for SK-N-MC cells (AID 1347111);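 also: cells exposed to compound for 48 h before the readout; nearly all actives have a fitted effect of over 70% in size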
How it was run: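 Metabolically active cells were quantified by ATP-dependent luminescence (CellTiter-Glo, 15 min at room temperature) following 48 h treatment. Cells had been plated at 500-1,000 per well and settled for 5 h beforehand.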

[7] = qHTS of pediatric cancer cell lines to identify multiple opportunities for drug repurposing: Confirmatory screen for BT-12 cells (AID 1347112); also: nearly all actives have a fitted effect of over 55% in size
How it was run: as §2

[8] = qHTS of pediatric cancer cell lines to identify multiple opportunities for drug repurposing: Confirmatory screen for DAOY cells (AID 1347114); also: nearly all actives have a fitted effect of over 65% in size
How it was run: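 Viability measured as metabolically active cells via CellTiter-Glo luminescence following 48 hours of compound exposure, 11-point dilutions in confirmatory testing. 500-1,000 cells/well plated 5 hours before dosing; controls were DMSO and 2.3 µM bortezomib.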

[9] = qHTS of pediatric cancer cell lines to identify multiple opportunities for drug repurposing: Confirmatory screen for NB-EBc1 cells (AID 1347115);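 also: cells exposed to compound for 48 h before the viability read; nearly all actives have a fitted effect of over 45% in size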
How it was run: as §2

[10] = qHTS of pediatric cancer cell lines to identify multiple opportunities for drug repurposing: Primary screen for Rh41 cells (AID 1347108); also: nearly all actives have a fitted effect of over 70% in size
How it was run: as §1
Potency is read from the fitted curve at half-maximal effect.

Structure (SMILES): CC(C)(C)C(=O)OCOP(=O)(COCCn1cnc2c(N)ncnc21)OCOC(=O)C(C)(C)C
- Potency [1]: inactive
- Potency [2]: inactive
- Potency [3]: inactive
- Potency [4]: 8.27 µM (active)
- Potency [5]: 4.65 µM (active)
- Potency [6]: 0.329 µM (active)
- Potency [7]: 16.5 µM (active)
- Potency [8]: inactive
- Potency [9]: 8.27 µM (active)

Structure (SMILES): Cc1cccc(Nc2ccncc2S(=O)(=O)NC(=O)NC(C)C)c1
- Potency [1]: inactive
- Potency [2]: inactive
- Potency [3]: inactive
- Potency [10]: inactive

Structure (SMILES): CN(C)c1ccc(C(=C2C=CC(=[N+](C)C)C=C2)c2ccc(N(C)C)cc2)cc1
- Potency [1]: 2.66 µM (active) and 1.48 µM (active)
- Potency [2]: 8.41 µM (active) and 2.64 µM (active)
- Potency [3]: 11.9 µM (active) and 5.9 µM (active)
- Potency [10]: 6.68 µM (active) and 1.66 µM (active)
- Potency [4]: 1.17 µM (active)
- Potency [5]: 1.47 µM (active)
- Potency [6]: 0.737 µM (active)
- Potency [7]: 2.33 µM (active)
- Potency [8]: 0.737 µM (active)
- Potency [9]: 1.85 µM (active)

Structure (SMILES): CCCCCCNC(=O)n1cc(F)c(=O)[nH]c1=O
- Potency [1]: inactive
- Potency [2]: inactive
- Potency [3]: inactive
- Potency [10]: inactive

Structure (SMILES): CCCCS(=N)(=O)CCC(N)C(=O)O (stereo not given)
- Potency [1]: inactive
- Potency [2]: inactive
- Potency [3]: inactive
- Potency [10]: inactive

Structure (SMILES): CNCC[C@H](Oc1cccc2ccccc12)c1cccs1
- Potency [3]: inactive
- Potency [4]: inactive
- Potency [5]: 14.7 µM (active)
- Potency [6]: 6.57 µM (active)
- Potency [7]: inactive
- Potency [9]: inactive

Structure (SMILES): Clc1ccccc1CN1CCc2sccc2C1
- Potency [2]: inactive
- Potency [3]: inactive
- Potency [10]: inactive

Structure (SMILES): CNS(=O)(=O)Cc1ccc2[nH]cc(CCN(C)C)c2c1
- Potency [2]: inactive
- Potency [3]: inactive
- Potency [10]: inactive

Structure (SMILES): CS(=O)(=O)c1ccc([C@@H](O)[C@@H](CO)NC(=O)C(Cl)Cl)cc1
- Potency [2]: inactive
- Potency [3]: inactive
- Potency [5]: inactive
- Potency [7]: inactive
- Potency [8]: inactive
- Potency [9]: inactive

Structure (SMILES): COCCCOc1cc(C[C@@H](C[C@H](N)[C@@H](O)C[C@H](C(=O)NCC(C)(C)C(N)=O)C(C)C)C(C)C)ccc1OC
- Potency [2]: inactive
- Potency [10]: inactive

Structure (SMILES): CO[C@@]12[C@H](COC(N)=O)C3=C(C(=O)C(C)=C(N)C3=O)N1C[C@@H]1N[C@@H]12
- Potency [2]: inactive
- Potency [4]: 1.04 µM (active)
- Potency [5]: 3.69 µM (active)
- Potency [6]: 2.08 µM (active)
- Potency [7]: 16.5 µM (active)
- Potency [8]: 14.7 µM (active)
- Potency [9]: 1.31 µM (active)

Structure (SMILES): CNS(=O)(=O)CCc1ccc2[nH]cc(C3CCN(C)CC3)c2c1
- Potency [3]: inactive
- Potency [10]: inactive
- Potency [4]: inactive
- Potency [5]: 3.69 µM (active)
- Potency [6]: 4.14 µM (active)
- Potency [7]: inactive
- Potency [8]: inactive
- Potency [9]: inactive

Structure (SMILES): C[C@@H](CN1CC(=O)NC(=O)C1)N1CC(=O)NC(=O)C1
- Potency [2]: inactive
- Potency [4]: inactive
- Potency [5]: inactive
- Potency [6]: inactive
- Potency [7]: inactive
- Potency [8]: inactive
- Potency [9]: inactive

Structure (SMILES): CCCc1nc(C)c2c(=O)[nH]c(-c3cc(S(=O)(=O)N4CCN(CC)CC4)ccc3OCC)nn12
- Potency [2]: inactive
- Potency [10]: 14.8 µM (active)

Structure (SMILES): Cc1c(-c2ccc(O)cc2)n(Cc2ccc(OCCN3CCCCCC3)cc2)c2ccc(O)cc12
- Potency [2]: inactive
- Potency [3]: inactive
- Potency [10]: inactive

Structure (SMILES): NC(=O)c1cccnc1
- Potency [2]: inactive
- Potency [3]: inactive
- Potency [10]: inactive
- Potency [5]: 13.1 µM (active)
- Potency [6]: 14.7 µM (active)
- Potency [8]: inactive
- Potency [9]: 10.4 µM (active)

Structure (SMILES): CN1CCCC(n2nc(Cc3ccc(Cl)cc3)c3ccccc3c2=O)CC1 (stereo not given)
- Potency [10]: inactive
- Potency [5]: 9.27 µM (active)
- Potency [6]: 23.3 µM (active)
- Potency [9]: inactive

Structure (SMILES): CCn1cc(C(=O)O)c(=O)c2cc(F)c(N3CCNCC3)cc21
- Potency [2]: inactive
- Potency [3]: inactive
- Potency [10]: inactive

Structure (SMILES): CCCOc1ccc(C(=O)OCCN(CC)CC)cc1N
- Potency [2]: inactive
- Potency [10]: inactive

Structure (SMILES): CCN[C@H]1C[C@H](C)S(=O)(=O)c2sc(S(N)(=O)=O)cc21
- Potency [2]: inactive
- Potency [3]: inactive
- Potency [10]: inactive

Structure (SMILES): CC(C)C[C@H](NC(=O)[C@H](CCc1ccccc1)NC(=O)CN1CCOCC1)C(=O)N[C@@H](Cc1ccccc1)C(=O)N[C@@H](CC(C)C)C(=O)[C@@]1(C)CO1
- Potency [2]: 335 nM (active) and 264 nM (active)
- Potency [3]: 59.6 nM (active) and 296 nM (active)
- Potency [5]: 0.0522 µM (active)
- Potency [6]: 0.0083 µM (active)
- Potency [7]: 0.165 µM (active)
- Potency [9]: 0.329 µM (active)

Structure (SMILES): CCOc1cc(N)c(Cl)cc1C(=O)NCC1CN(Cc2ccc(F)cc2)CCO1 (stereo not given)
- Potency [2]: inactive
- Potency [3]: inactive
- Potency [10]: inactive

Structure (SMILES): Nc1nc(F)nc2c1ncn2[C@@H]1O[C@H](CO)[C@@H](O)[C@@H]1O
- Potency [2]: inactive
- Potency [3]: inactive
- Potency [4]: 0.465 µM (active)
- Potency [5]: 1.85 µM (active)
- Potency [6]: 0.465 µM (active)
- Potency [8]: inactive

Structure (SMILES): COc1cc2c(Nc3ccc(Br)cc3F)ncnc2cc1OCC1CCN(C)CC1
- Potency [2]: inactive
- Potency [3]: inactive
- Potency [4]: inactive
- Potency [6]: inactive
- Potency [7]: inactive
- Potency [9]: inactive

Structure (SMILES): CCOC(=O)c1ccc(OC(=O)CCCCCN=C(N)N)cc1
- Potency [2]: inactive
- Potency [10]: inactive

Structure (SMILES): O=S(=O)(O)CCS
- Potency [2]: inactive
- Potency [10]: inactive
- Potency [5]: inactive
- Potency [8]: inactive

Structure (SMILES): CCOC(=O)[C@H](CCc1ccccc1)N[C@H]1CS[C@H](c2cccs2)CN(CC(=O)O)C1=O
- Potency [2]: inactive
- Potency [3]: inactive
- Potency [4]: inactive
- Potency [5]: 10.4 µM (active)
- Potency [6]: 9.27 µM (active)
- Potency [7]: inactive
- Potency [8]: inactive
- Potency [9]: inactive

Structure (SMILES): CC(C(=O)O)c1ccc2c(c1)CC(=O)c1ccccc1S2 (stereo not given)
- Potency [2]: inactive
- Potency [3]: inactive
- Potency [4]: inactive
- Potency [6]: inactive
- Potency [8]: inactive
- Potency [9]: inactive

Structure (SMILES): COc1cccc(N(C)C(=S)Oc2ccc3c(c2)CCCC3)n1
- Potency [2]: inactive
- Potency [10]: inactive

Structure (SMILES): CNC(=O)c1cc(Oc2ccc(NC(=O)Nc3ccc(Cl)c(C(F)(F)F)c3)cc2)ccn1
- Potency [2]: inactive
- Potency [10]: 18.7 µM (active)
- Potency [4]: 20.8 µM (active)
- Potency [5]: 23.3 µM (active)
- Potency [9]: 18.5 µM (active)
